Compounds without any hit were thinned out: in the full panel of roughly 79,000, 15% have a hit. A number with no mark means an inactive call. No stated cut-off is given here; in the data, active means growth inhibition above about 70%; inactive means the rest.
Test: NCI Yeast Anticancer Drug Screen. Data for the mec2-1 strain (AID 157)
Conditions: S. cerevisiae mec2-1 strain, at 5.0 µM (retest, dose inferred, filed as 0.5), hits give high values
Summary of the method: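 Compounds were applied to mec2-1 yeast cells. Their growth was then compared with that of vehicle-treated cultures to give growth inhibition.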

SMILES | growth inhibition [%]
CCOP(=O)(OCC)C(Cc1ccccc1)N=C(c1ccccc1)c1ccccc1 (stereo not drawn) | -3
CCc1ncnc2cc(OCC3CO3)c(OC)cc12 (stereo not drawn) | 26
CCOC(=O)[C@H]1Nc2ccccc2C2c3ccccc3CC21 (stereo partly drawn) | -10
O=CNc1ccc2c(c1)C(=O)c1ccccc1-2 | 6
CCOc1ccc2c(c1)c(CC(=O)O)cn2C | -40
OC1CSCCCSCCSCCCSC1 | -48
N#Cc1c(N)[nH]c2ccc(Sc3ccccc3)cc12 | -22
Cc1ccc(-c2ccc(Nc3c4ccccc4nc4ccccc34)cc2)cn1 | 9
c1ccc2c(c1)NC(NC1Nc3ccccc3N1)N2 | -3
OC(COc1cccc2ccccc12)CN1CCOCC1 (stereo not drawn) | 24
CCC/C(Cl)=N\OC(=O)Nc1ccc(Br)cc1 | -16
COc1ccc(/C=C2\SC(=S)N(/C=C/c3nc4ccccc4[nH]c3=O)C2=O)cc1OC | -17
O=C(NNc1ccnc2cc(Cl)ccc12)/C(=C\c1ccccc1Cl)NC(=O)c1ccccc1 | -16
CSC1=NNC(SC)=NN1 | 44
Cc1c(C2=C(Br)C(=O)N(C)C2=O)c(=O)n(C)c(=O)n1C | -3
NCCNc1ccc(NCCN)c2c1C(=O)c1c(O)ccc(O)c1C2=O | 14
Cn1c(=O)c(-c2ccccc2)c(N=[N+]=[N-])c2ccccc21 | -10
CCCCCCCCCCCCCCCCCCOCC(O)COP(=O)(O)OCC1OC(n2cc(F)c(=O)[nH]c2=O)CC1O (stereo not drawn) | 51
